Hit rate of the full screen: of about 1,200 compounds, about 290 (24%) were called active. Inconclusive results (about 9%) are left out. No rule for the calls is given here. The list is a sample of the results. Measured potencies and affinities stand elsewhere.
assay: cytotoxicity in EBV lymphoblastoid cells, dose response, cytotoxicity control, cell-based, plate reader, cherry-picks, set 2 (AID 504882); settings: EBV lymphoblastoid cells (LCL) viability; series mostly up to 19.5 µM

Compound	outcome
O=C(Nc1cccc(Cl)c1)Nc1cccc(C(=O)O)c1	inactive
Cc1ccc(C(=O)N2CCN(c3ccc(NC(=O)CSc4ccc(Cl)cc4)cc3)CC2)cc1	inactive
CC1CCN(c2ccc(-c3ccc(NC(=O)C(F)(F)F)cc3)nn2)CC1	inactive
CSc1ccccc1NC(=O)CN1CCCCC1C (stereo unspecified)	inactive
Cc1ccc(NC(=S)NCc2cccs2)cc1	inactive
Cc1ccnc(NC(=O)c2cccc(NC(=O)c3ccc(Cl)c(Cl)c3)c2)c1	inactive
CC(=O)NC(CCS(C)(=O)=O)C(=O)Nc1ccc(Cl)c(Cl)c1 (stereo unspecified)	inactive
S=C(NN=C1C2CC3CC(C2)CC1C3)Nc1ccccc1	inactive
COc1ccccc1NC(=S)NN=C(C)c1ccccn1	inactive
Cn1cccc1CC(=O)NNC(=S)Nc1ccccc1Cl	inactive
COCCCNCC1C(Oc2ccc(Cl)cc2)C(=O)N1c1ccccc1C (stereo unspecified)	inactive
O=c1cc(Cl)nc2ccccn12	inactive
CCCc1nc(SCC(=O)NCc2ccco2)c2c(=O)n(C)c(=O)n(C)c2n1	inactive
COC(=O)[C@@]1(Cc2ccccc2)[C@H]2C(=O)N(Cc3ccccc3)C(=O)[C@H]2[C@H]2CN=C(SCc3ccc(Cl)cc3)N21	inactive
CCOCCCNC(=O)CN1C(=O)/C(=C\c2ccc(C)cc2)Sc2ccccc21	inactive
O=C1NC(c2cccc(OCc3ccccc3)c2)Nc2ccccc21 (stereo unspecified)	inactive
COc1ccccc1C1(CC(=O)O)CCOC(C)(C)C1 (stereo unspecified)	inactive
Clc1cccc(CN2CCCCCC2)c1	inactive
O=C(c1ccccc1Br)N1CCN(Cc2ccc3c(c2)OCO3)CC1	inactive
Fc1cccc(Cl)c1/C=N/n1c(-c2cccnc2)n[nH]c1=S	inactive
Cn1c(-c2ccccc2)cnc1SCC(=O)N1CCCCC1	inactive
COc1ccc([C@H]2N[C@]3(CCCN(Cc4ccco4)C3=O)[C@H]3C(=O)N(Cc4ccccc4)C(=O)[C@@H]23)cc1	inactive
Cc1nn(-c2ccccc2)c(Cl)c1C(=O)N1CCN(c2ncnc3c2cnn3-c2ccccc2)CC1	inactive

Compound	outcome
COc1ccc(/C=C2\N=C(C)OC2=O)cc1[N+](=O)[O-]	inactive
Cc1ccc(N2C(=O)c3ccccc3C2Nc2cccnc2)nc1 (stereo unspecified)	inactive
C=CCN=C1NN=C(c2cc(C)n(CCOC)c2C)CS1	inactive
COc1ccc(-c2nc(CN3CCC(C(=O)N4CCOCC4)CC3)c(C)o2)cc1C	inactive
Cc1cc2ccccc2n1CCNC(=O)COc1ccc2ccccc2c1	inactive
Cc1ccccc1C(=O)c1c[nH]c(C(=O)NCc2ccco2)c1	inactive
O=C1c2ccccc2C(O)N1Cc1ccccc1 (stereo unspecified)	inactive
Nc1ncnc2c1c(-c1ccc(Oc3ccccc3)cc1)cn2C1CCCC1	inactive
CN1CCN(C(=O)C2=C[C@@H](C(C)(C)C)C[C@@H](OCc3ccc(CO)cc3)O2)CC1	inactive
COc1ccc(C(CNC(=O)Nc2ccccc2)N2CCN(C)CC2)cc1 (stereo unspecified)	inactive
CC1CN(c2cc(=O)n(-c3ccccc3)c(=O)[nH]2)CC(C)O1 (stereo unspecified)	inactive
N#CCCn1cc(C(=O)Nc2ccccn2)c(-c2ccccc2)n1	inactive
O=C(Nc1ccccn1)NC1CCCCC1	inactive
Cc1ccc(NC(=O)C(=O)Nc2ccccn2)cc1	inactive
COc1ccc(OCC(=O)Nc2nccs2)cc1	inactive
O=[N+]([O-])c1ccc(N2CCN(Cc3cccc([N+](=O)[O-])c3)CC2)cc1	inactive
Cc1ccc(C2=C/C(=C\c3cccnc3)C(=O)O2)cc1	inactive
CCOc1ccc(N(C(C)C(=O)N2CCCCCC2)S(C)(=O)=O)cc1 (stereo unspecified)	inactive
Cn1ncc(Cl)c1C(=O)NC1CCCC1	inactive
CN(C)c1cccc(C(=O)N/N=C/c2ccccc2F)c1	inactive
CCN(CC)c1ccc(NC(=O)c2cccc(F)c2)c(C)c1	inactive
COCCn1c(SCC(=O)N2CCc3ccccc32)nc2c(c1=O)SC(C)C2 (stereo unspecified)	inactive
Cc1cc(C)n(C2CCCCC2OC(=O)c2ccccc2F)n1 (stereo unspecified)	inactive

Compound	outcome
O=C(c1ccc(Cl)cc1)N1CCN(CCOc2ccccc2)CC1	inactive
CNC(=S)N1N=C(c2cccs2)CC1c1ccc(F)cc1 (stereo unspecified)	inactive
O=C1OCCC1Sc1nnc(-c2ccc(Cl)cc2Cl)o1 (stereo unspecified)	inactive
CCCC(=O)C1=C(O)C(C(=O)OC)C(C)(C)CC1=Nc1ccncc1 (stereo unspecified)	inactive
Cc1cc(C(=O)COC(=O)c2ccc[nH]c2=O)c(C)n1-c1ccccc1	inactive
COc1ccc(S(=O)(=O)N2CCOCC2)cc1NC(=O)COC(=O)CCS(=O)(=O)c1ccc(C)cc1	inactive
O=C(O)CCc1nc(-c2ccc(Cl)cc2)no1	inactive
NC(=O)c1sc2nc3c(c(-c4cccs4)c2c1N)CCCCC3	inactive
O=C1CC(c2cccs2)Cc2nc(NC(=O)C3CC3)ncc21 (stereo unspecified)	inactive
O=C(Nc1ccc(Br)cc1)C1CC(O)CN1C(=O)OCc1ccccc1 (stereo unspecified)	inactive
CC(CN1CCCCC1)OC(=O)c1ccc2c(c1)OCO2 (stereo unspecified)	inactive
COC(=O)C1=C(C(=O)c2ccccc2)C(c2ccccc2)n2nnnc2N1 (stereo unspecified)	inactive
Cc1ccc(NC(=O)/C=N/OCC(=O)NCc2ccccc2Cl)cc1	inactive
Cc1cc(N)nc(=O)n1C1CC(O)C(CO)O1 (stereo unspecified)	inactive
CCOC(=O)/C=C(\C)Sc1cc(=O)oc2ccccc12	inactive
COc1ccc(S(=O)(=O)N2CCCCCC2)cc1C(=O)OCc1cccc(OC)c1OC	inactive
CCCNC(=O)N1CCN(S(=O)(=O)c2ccc(C)c(C)c2)CC1	inactive
Cc1ccc(-n2nc(C(=O)NCc3ccc(C)o3)c3c4ccccc4n(C)c3c2=O)cc1	inactive
COc1ccc(OC)c(CCNC(=O)CCn2nc(C)c3c(C)n(-c4ccccc4)nc3c2=O)c1	inactive
Cn1cc(CC(=O)NCCCN2CCCC2)c2ccccc21	inactive
CCOC(=O)N1CCC(NC(=O)C2CCCN(Cc3nc(-c4cccc(Cl)c4)oc3C)C2)CC1 (stereo unspecified)	inactive
O=C(CN1C(=O)c2ccccc2S1(=O)=O)c1ccccc1	inactive
NC(=O)OCC(COC(N)=O)c1ccccc1	inactive

Compound	outcome
COc1ccc(-n2cnc3c(cnn3CCC#N)c2=N)cc1	inactive
O=C(NC1CCCCC1)N1CCN(c2ccc([N+](=O)[O-])cc2)CC1	inactive
COc1ccc(CCNC(=O)c2nnn(-c3ccc4c(c3)OCCO4)c2N)cc1OC	inactive
Cc1ccccc1-n1nc(C)c2cc(C(=O)NC3CC3)sc21	inactive
CC1CCN(CCOc2ccc(C(=O)c3ccccc3)cc2)CC1	inactive
O=C(Cn1ccc(C(F)(F)F)n1)Nc1cccc(S(=O)(=O)N2CCCCC2)c1	inactive
O=C1C2CCCN2c2ccc(S(=O)(=O)N3CCOCC3)cc2N1Cc1ccccc1F (stereo unspecified)	inactive
Cn1c(CC(=O)Nc2ccc(F)cc2)nnc1SCC(=O)Nc1nncs1	inactive
Cc1ccccc1N(C(=O)c1snc(C(N)=O)c1N)C(C(=O)NC1CCCCC1)c1ccc(O)cc1 (stereo unspecified)	inactive
N#CCN(N=Nc1ccccc1)c1ccccc1	inactive
Cc1cc(/C=C2\Cc3ccccc3C2=O)c(C)n1-c1ccccc1	inactive
COC(=O)c1ccc(/C=C(/NC(=O)c2ccccc2)C(=O)N2CCOCC2)cc1	inactive
Cc1ccc(CCNC(=O)CCc2nc3ccccc3[nH]2)cc1	inactive
CC(=O)Nc1ccc(OCC(O)CNC(C)C)cc1 (stereo unspecified)	inactive
CC1=C(C)C(OCCCl)N(c2cc(O)c(Cl)cc2F)C1=O (stereo unspecified)	inactive
O=C(O)c1cccc(NC(=O)c2cn(-c3ccccc3)nc2-c2ccc(F)cc2)c1	inactive
N/C(=N\OC(=O)c1cccc(Br)c1)c1ccccn1	inactive
C/C(=N/NC(=O)c1cc(C2CC2)[nH]n1)c1cccs1	inactive
Cc1cc(C(=O)CSc2nnc(-c3cccs3)o2)c(C)n1-c1ccccc1	inactive
CN(Cc1ccc(F)cc1)C(=O)CN1CCN(S(=O)(=O)c2ccc3c(c2)OCCCO3)CC1	inactive
COc1cc(N(C)C)c([N+](=O)[O-])cc1C(=O)N1CCN(Cc2ccccc2)CC1	inactive
COc1ccc(CCNC(=O)CSc2ccsc2[N+](=O)[O-])cc1OC	inactive
CCOc1ccc(NC(=O)Cn2cc(C(=O)CC)c3ccccc32)cc1	inactive

Compound	outcome
O=C(NC(Cc1c[nH]c2ccccc12)C(=O)Nc1ccc(F)c([N+](=O)[O-])c1)c1cccs1 (stereo unspecified)	inactive
COc1ccc(/C=N/Nc2cc(OC)ncn2)cc1	inactive
Cc1ccc(C)c(S(=O)(=O)N2CCN(CC(=O)N3CCc4ccccc4C3)CC2)c1	inactive
Cc1ccc(NC(=S)Nc2cccc(S(=O)(=O)Nc3c(C)n(C)n(-c4ccccc4)c3=O)c2)cc1	inactive
O=C1N[C@@H](Cc2c[nH]c3ccccc23)COC(=O)[C@H](Cc2ccc(F)cc2)C/C=C\C[C@H]1CC(=O)N(CCO)Cc1ccccc1	inactive
O=C(Nc1ccc(N2CCOCC2)cc1)c1cnccn1	inactive
O=C(Nc1ccc(CN2CCOCC2)cc1)c1cc2ccccn2n1	inactive
CSc1nc(N)nc(SCC(=O)C23CC4CC(CC(C4)C2)C3)c1C#N	inactive
COc1ccc(C2CC(C(F)(F)F)n3ncc(C(=O)NCc4cccnc4)c3N2)cc1OC (stereo unspecified)	inactive
O=C(CN1C(=O)c2ccccc2C1=O)NNC1=NS(=O)(=O)c2ccccc21	inactive
CCOc1cccc(CNc2nnnn2C)c1	inactive
CCCC(=O)NCCCc1nc2ccccc2n1C	inactive
COc1ccc(/C=C/c2nc3ccccc3c(=O)o2)cc1	inactive
Nc1nc2ccccc2n1C(=O)c1ccccc1	inactive
CC(C)(C)n1nc(-c2ccc(Cl)cc2)c2c(N)ncnc21	inactive
O=C(CCNc1cccc(F)c1)c1cc2ccccc2o1	inactive
CCc1cc(=O)oc2c(CNCc3c(F)cccc3Cl)c(O)ccc12	inactive
Cc1cc(N2CCCC2=O)cc(C)c1S(=O)(=O)Nc1c(C)nn(C)c1C	inactive
O=C(C=C1SCCS1)/C=C/c1ccco1	inactive

Reference: PubChem BioAssay AID504882 (Broad Institute, 2011)
